Results filed as inconclusive are left out. Activity calls are given as the source filed them.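 How the source made its calls, unless noted: active means inhibition above 54%, about 3 SD of non-fluorescent compounds; inactive means the rest.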
Legend:
[1] = yeast TOR pathway RPL19A-GFP modulators, primary screen, cell-based, S. cerevisiae, multiplex flow cytometry (AID 1862; in the data active means percent of DMSO control GFP below about 86%;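 further: lower values mimic rapamycin by blocking the RPL19A rise seen in DMSO cells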); details: S. cerevisiae RPL19A-GFP strain, flow cytometry fluorescence, 3 h; at 10 µM; stronger effect = lower value
[2] = modulators of MEP2-GFP levels in yeast, primary screen, S. cerevisiae, multiplex flow cytometry (AID 1867;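 active means GFP response, as percent of the DMSO control, above the screen-wide mean plus 3 SD, about 139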;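 further: median GFP channel fluorescence of barcode-gated MEP2-GFP cells measured by flow cytometry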); details: S. cerevisiae MEP2-GFP strain, 3 h, at 10 µM, stronger effect = higher value, 100% means same as DMSO wells
[3] = modulators of CIT2-GFP expression in yeast, primary screen, S. cerevisiae, GFP fusion, multiplex flow cytometry (AID 1870;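 active means percent response above a set limit, the screen-wide mean plus 3 SD, cut at about 130% in these data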;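 further: barcoded CIT2-GFP strain pooled with four other GFP strains with rapamycin as positive control; median GFP fluorescence per well over plate mean of DMSO wells so 100% = DMSO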); details: 3 h, at 10 µM, stronger effect = higher value
[4] = modulators of LAP4-GFP expression in yeast, primary screen, S. cerevisiae, multiplex flow cytometry (AID 1873;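 active means GFP signal, as percent of the solvent control, above the screen mean plus 3 SD, about 149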); details: 3 h, at 10 µM, stronger effect = higher value
[5] = modulators of AGP1-GFP expression in yeast TOR pathway, primary screen, cell-based, multiplex flow cytometry, S. cerevisiae (AID 1887;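 active means GFP signal above the screen-wide mean plus 3 SD, that is over about 124.5% of the solvent control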;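 further: AGP1-GFP fusion strain of S. cerevisiae within a five-strain barcoded multiplex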); details: 3 h, at 10 µM, stronger effect = higher value
[6] = inhibitors of CD8+ T cell-vesicle binding, pilot screen, LFA-1/ICAM-1 modulator project, MLPCN validation set, flow cytometry (AID 2523;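 active means response below a set limit, under 55% cells CD8-positive and vesicle-bound, and CD8 cells' 90th-percentile brightness under 279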;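 on vesicle binding response: mean PE anti-B7-1 fluorescence of CD8+ cells relative to row control; 100% = QL9-loaded vesicles with DMSO vehicle in the same plate row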); details: 2C mouse CD8+ T cells, at 7 µM, stronger effect = lower value; double positive events: measured here: CD8+/vesicle+ event percentage
[7] = target: Integrin beta-1 (Homo sapiens) + Integrin alpha-4 (Homo sapiens) (UniProt P13612+P05556); assay: inhibition of HUTS-21 binding to VLA-4, pilot screen, VLA-4 allosteric modulator project, U937 cells, HUTS-21 mAb, flow cytometry, validation set (AID 2674;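 active means inhibition above 50%, about 3 SD of the validation set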;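 further: antibody binding induced by the VLA-4 ligand LDV present at three times its Kd; 0% = LDV ligand with antibody and no compound and 100% = antibody without LDV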); details: HUTS-21 LIBS mAb binding, at 6.7 µM, stronger effect = higher value, binding induced by LDV ligand
Sequence of Integrin beta-1 (Homo sapiens) + Integrin alpha-4 (Homo sapiens) (P05556 whole entry, looked up): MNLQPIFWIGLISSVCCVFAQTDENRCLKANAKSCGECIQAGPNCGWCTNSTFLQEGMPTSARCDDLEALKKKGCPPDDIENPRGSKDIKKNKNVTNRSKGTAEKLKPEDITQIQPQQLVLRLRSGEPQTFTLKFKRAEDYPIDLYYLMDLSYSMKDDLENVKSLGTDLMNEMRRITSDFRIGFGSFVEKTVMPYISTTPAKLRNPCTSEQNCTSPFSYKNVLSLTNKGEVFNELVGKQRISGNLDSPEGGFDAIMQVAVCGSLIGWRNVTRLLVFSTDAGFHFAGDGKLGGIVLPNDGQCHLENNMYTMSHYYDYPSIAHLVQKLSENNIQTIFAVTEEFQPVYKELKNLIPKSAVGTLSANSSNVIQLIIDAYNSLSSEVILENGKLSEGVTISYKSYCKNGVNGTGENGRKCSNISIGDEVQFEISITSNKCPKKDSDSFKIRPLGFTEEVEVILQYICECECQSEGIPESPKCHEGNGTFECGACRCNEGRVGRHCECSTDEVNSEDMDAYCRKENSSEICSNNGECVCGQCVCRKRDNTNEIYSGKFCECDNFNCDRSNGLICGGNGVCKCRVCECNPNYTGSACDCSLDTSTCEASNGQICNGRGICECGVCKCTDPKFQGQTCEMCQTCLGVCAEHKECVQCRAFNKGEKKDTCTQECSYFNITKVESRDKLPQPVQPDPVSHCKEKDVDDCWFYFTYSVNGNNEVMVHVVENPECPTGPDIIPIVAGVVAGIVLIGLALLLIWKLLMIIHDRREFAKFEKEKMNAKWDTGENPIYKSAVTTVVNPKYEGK
Sequence of Integrin beta-1 (Homo sapiens) + Integrin alpha-4 (Homo sapiens) (P13612 whole entry, looked up): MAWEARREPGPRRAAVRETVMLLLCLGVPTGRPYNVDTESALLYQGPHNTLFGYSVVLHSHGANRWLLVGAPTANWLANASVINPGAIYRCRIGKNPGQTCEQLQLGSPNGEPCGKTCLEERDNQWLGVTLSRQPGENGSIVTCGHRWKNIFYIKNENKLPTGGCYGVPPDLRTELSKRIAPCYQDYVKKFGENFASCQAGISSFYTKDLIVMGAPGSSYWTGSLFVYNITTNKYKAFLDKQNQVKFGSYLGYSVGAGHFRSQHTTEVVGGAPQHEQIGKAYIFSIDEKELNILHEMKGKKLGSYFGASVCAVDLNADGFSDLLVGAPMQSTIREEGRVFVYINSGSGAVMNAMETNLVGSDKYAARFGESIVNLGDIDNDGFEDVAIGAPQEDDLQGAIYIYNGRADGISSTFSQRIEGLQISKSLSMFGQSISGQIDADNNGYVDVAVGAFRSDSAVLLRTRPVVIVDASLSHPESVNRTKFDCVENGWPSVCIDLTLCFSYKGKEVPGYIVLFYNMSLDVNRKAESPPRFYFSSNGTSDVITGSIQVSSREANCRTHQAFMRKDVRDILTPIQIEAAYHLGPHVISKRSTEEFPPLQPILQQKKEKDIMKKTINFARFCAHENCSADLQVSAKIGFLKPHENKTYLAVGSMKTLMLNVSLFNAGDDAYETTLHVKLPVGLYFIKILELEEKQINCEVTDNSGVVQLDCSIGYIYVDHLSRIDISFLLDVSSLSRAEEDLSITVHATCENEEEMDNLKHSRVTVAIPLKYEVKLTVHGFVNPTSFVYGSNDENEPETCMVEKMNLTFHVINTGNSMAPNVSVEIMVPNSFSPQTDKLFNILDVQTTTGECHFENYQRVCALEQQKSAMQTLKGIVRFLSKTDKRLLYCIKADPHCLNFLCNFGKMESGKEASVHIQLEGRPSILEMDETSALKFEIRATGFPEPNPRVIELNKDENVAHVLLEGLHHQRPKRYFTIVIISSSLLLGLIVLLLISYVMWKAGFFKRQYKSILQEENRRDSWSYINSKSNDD

[8] = superoxide lowering in aged yeast cells, pilot screen, validation compound set (AID 2706;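 active means superoxide response below 65% of plate, a cut near 3 SD across the whole screen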;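 further: yeast exposed to compound for one week at 30 degrees C before staining; 100% = mean of all compound wells on the same plate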); details: S. cerevisiae aging, superoxide DHE fluorescence; at 10 µM; stronger effect = lower value
[9] = target: Beta-adrenergic receptor kinase 1 (Homo sapiens) (UniProt P25098); assay: GRK2 binders displacing RNA aptamer, biochemical, validation, human GRK2, bead flow cytometry (AID 488806;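 active means aptamer binding inhibition above 30%, about 3 SD of noise from non-fluorescent compounds; inactive means inhibition at or below 30%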); details: bead-bound GRK2, FAM-aptamer displacement, at 10 µM, stronger effect = higher value
Sequence of Beta-adrenergic receptor kinase 1 (Homo sapiens) (P25098 whole entry, looked up): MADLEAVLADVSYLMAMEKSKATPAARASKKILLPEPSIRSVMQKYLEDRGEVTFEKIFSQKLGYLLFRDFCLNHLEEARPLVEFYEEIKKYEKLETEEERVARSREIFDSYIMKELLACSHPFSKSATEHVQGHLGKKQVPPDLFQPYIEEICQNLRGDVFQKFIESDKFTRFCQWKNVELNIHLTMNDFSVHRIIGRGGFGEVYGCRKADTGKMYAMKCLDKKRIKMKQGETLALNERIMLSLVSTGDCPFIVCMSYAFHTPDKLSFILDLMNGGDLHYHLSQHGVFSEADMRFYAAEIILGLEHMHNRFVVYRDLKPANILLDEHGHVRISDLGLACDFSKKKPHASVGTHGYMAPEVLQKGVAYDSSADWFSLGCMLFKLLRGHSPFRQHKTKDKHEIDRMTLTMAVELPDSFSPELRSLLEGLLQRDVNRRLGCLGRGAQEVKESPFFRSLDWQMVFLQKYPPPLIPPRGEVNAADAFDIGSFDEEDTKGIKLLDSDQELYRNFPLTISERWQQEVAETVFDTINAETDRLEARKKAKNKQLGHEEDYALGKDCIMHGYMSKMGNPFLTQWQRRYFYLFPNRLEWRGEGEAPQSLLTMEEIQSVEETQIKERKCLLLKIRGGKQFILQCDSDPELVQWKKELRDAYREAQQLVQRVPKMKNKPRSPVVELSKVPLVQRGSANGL

[10] = target: Beta-2 adrenergic receptor (Homo sapiens) (UniProt P07550); assay: beta2AR agonists driving receptor internalization, pilot screen, cell-based, FAP fluorogen, flow cytometry, validation set (AID 504459;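 active means percent response above 42, roughly 3 SD of non-fluorescent test compounds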;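 further: agonist-driven loss of surface beta2AR via internalization measured by FAP dye flow cytometry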); details: Am2.2-beta2AR cells, FAP surface receptor flow cytometry; at 10 µM; stronger effect = higher value
Sequence of Beta-2 adrenergic receptor (Homo sapiens) (P07550 whole entry, looked up, the tested form may be a part): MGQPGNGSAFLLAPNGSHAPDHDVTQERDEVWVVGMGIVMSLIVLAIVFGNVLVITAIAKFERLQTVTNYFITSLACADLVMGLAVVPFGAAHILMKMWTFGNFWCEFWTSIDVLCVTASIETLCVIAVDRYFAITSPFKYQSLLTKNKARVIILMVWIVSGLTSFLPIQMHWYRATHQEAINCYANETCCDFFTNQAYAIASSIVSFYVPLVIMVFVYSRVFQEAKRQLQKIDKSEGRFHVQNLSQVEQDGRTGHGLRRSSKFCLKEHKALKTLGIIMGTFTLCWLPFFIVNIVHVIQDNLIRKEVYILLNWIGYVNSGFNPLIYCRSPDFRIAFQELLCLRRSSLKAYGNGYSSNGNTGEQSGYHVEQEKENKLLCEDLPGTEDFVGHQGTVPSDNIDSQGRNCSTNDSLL

[11] = target: AP-2 complex subunit beta (Homo sapiens) (UniProt P63010); assay: inhibitors of arrestin peptide binding to AP2, pilot screen, biochemical, validation set, GST-AP2 beads, flow cytometry (AID 504541); details: FITC arrestin peptide, at 10 µM, stronger effect = higher value, AP2 beta2 appendage fragment, R879A mutant;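 further: AP2 carries R879A mutation and is captured from E. coli lysate; bead-bound FITC arrestin peptide fluorescence measuring arrestin peptide binding to AP2; 0% = DMSO wells and 100% = excess unlabeled arrestin peptide control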
Sequence of AP-2 complex subunit beta (Homo sapiens) (P63010 whole entry, looked up, the tested form may be a part, one chain of several): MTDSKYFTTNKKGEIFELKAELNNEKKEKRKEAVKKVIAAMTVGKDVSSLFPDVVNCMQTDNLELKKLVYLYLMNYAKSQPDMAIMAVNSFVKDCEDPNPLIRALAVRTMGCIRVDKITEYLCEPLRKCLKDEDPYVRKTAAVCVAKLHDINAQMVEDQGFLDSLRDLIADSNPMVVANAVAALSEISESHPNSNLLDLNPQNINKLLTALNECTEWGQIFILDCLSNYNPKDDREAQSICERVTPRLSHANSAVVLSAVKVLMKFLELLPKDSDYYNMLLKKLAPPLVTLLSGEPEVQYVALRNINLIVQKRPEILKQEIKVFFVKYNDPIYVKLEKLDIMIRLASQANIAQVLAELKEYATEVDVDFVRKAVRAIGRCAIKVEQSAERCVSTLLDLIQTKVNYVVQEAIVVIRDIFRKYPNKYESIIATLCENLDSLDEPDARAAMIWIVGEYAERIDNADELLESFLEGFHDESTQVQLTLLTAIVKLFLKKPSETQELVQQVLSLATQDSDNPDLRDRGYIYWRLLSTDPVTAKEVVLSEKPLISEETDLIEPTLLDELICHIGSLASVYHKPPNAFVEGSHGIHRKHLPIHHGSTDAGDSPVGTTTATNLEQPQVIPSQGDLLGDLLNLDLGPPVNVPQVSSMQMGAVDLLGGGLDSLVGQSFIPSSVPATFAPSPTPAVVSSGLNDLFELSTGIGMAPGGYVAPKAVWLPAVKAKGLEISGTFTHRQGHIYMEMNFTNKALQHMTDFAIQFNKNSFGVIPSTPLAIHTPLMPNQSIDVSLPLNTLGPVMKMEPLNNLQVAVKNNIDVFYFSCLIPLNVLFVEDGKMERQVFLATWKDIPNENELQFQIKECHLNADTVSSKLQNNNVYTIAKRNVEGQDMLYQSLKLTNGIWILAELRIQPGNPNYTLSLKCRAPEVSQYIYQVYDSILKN

[12] = yeast V-ATPase proton transport modulators, S. cerevisiae, pHLuorin, HTS validation (AID 504600; in the data active means response above about 15%;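 further: plate controls were DMSO for no effect and reference compound for full effect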); details: S. cerevisiae pHLuorin cytosolic pH, at 10 µM, stronger effect = higher value
[13] = test system: anti-desmoglein-3 scFv antibody binding to human DSG3; assay: inhibitors of anti-DSG3 scFv binding to DSG3, pilot screen, biochemical, validation compound set, bead-based, flow cytometry (AID 588368;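 active means binding below the plate cutoff, the plate median minus 3 SD, with a reading above zero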;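 further: signal is the median channel fluorescence of bead-bound GFP antibody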); details: Protein G beads, DSG3-Fc, scFv-GFP binding, at 10 µM, stronger effect = lower value
[14] = inhibitors of fungal efflux pumps CDR1, CDR2, MDR1, pilot screen, validation compound set, multiplex, phenotypic (AID 588506;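 active means efflux inhibition above 0.42, the validation set average plus 4 SD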;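 further: Nile Red retained in cells so higher fluorescence means more efflux inhibition; 0 = negative control wells and 1 = enniatin B 25 µM full block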); details: S. cerevisiae pump-expressing triplex, Nile Red efflux flow cytometry; at 10 µM; stronger effect = higher value; the pumps come from Candida albicans
[15] = target: ATP-binding cassette sub-family B member 6 (Homo sapiens) (UniProt Q9NP58); assay: ABCB6 transporter inhibitors, pilot screen, K562-ABCB6 cells, flow cytometry, validation set (AID 588550;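 active means inhibition above the screen-wide mean plus 3 SD, about 51%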;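 further: 0% = DMSO wells and 100% = benzethonium chloride 70 µM positive control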); details: K562-ABCB6 porphyrin accumulation, 1 h, at 10 µM, stronger effect = higher value
Sequence of ATP-binding cassette sub-family B member 6 (Homo sapiens) (Q9NP58 whole entry, looked up): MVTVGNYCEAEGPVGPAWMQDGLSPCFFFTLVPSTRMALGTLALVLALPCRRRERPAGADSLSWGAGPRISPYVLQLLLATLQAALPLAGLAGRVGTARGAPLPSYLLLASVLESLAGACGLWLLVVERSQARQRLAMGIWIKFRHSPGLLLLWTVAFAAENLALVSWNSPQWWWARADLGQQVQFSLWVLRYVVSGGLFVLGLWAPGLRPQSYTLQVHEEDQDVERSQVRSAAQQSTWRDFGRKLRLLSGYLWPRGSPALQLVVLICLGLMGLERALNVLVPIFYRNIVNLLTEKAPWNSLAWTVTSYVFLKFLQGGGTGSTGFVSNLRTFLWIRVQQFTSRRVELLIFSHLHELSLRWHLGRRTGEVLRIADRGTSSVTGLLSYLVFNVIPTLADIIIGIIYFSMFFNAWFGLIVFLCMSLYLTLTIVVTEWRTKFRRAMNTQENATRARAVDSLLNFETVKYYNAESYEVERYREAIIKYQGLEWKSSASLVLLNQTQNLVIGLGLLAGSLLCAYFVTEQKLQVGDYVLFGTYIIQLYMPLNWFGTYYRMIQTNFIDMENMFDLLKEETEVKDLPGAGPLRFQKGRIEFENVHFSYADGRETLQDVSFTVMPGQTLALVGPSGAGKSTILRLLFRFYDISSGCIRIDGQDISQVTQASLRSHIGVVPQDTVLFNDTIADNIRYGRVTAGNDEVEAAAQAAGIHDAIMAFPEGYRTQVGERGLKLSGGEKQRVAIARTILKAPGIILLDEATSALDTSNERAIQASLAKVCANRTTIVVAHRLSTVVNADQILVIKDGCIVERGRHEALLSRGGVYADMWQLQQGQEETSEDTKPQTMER

[16] = promoters of myeloid differentiation in arrested cells, primary screen, cell-based, GFP/MAC1 double positive, flow cytometry, validation set (AID 588685;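 active means differentiation response of at least 50%, scaled between solvent and reference control, from cells with both markers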;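 further: compound exposure lasts four days before antibody staining and flow analysis; 0% = DMSO wells and 100% = 5 µM fulvestrant positive control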); details: ER-HoxA9 marrow cells, stronger effect = higher value, normalized: vehicle 0, fulvestrant 100

Row | SMILES | percent of DMSO control GFP [1] | GFP response vs DMSO [2] | percent response of DMSO control [3] | GFP response vs DMSO [4] | GFP response, % of DMSO [5] | double positive events [6] [%] | vesicle binding response [6] | inhibition [7] | superoxide response (% of plate) [8] | aptamer binding inhibition [9] | response [10] | inhibition [11] | response [12] | binding (% of control) [13] | efflux inhibition (fraction of control) [14] | inhibition [15] | differentiation response [16]
1 | CC(=O)C1=C(Nc2ccc(C)cc2)CC(C)(O)C(C(C)=O)C1c1ccco1 (stereo not given) | 105% (inactive) | 104% (inactive) | 93.1% (inactive) | 96.6% (inactive) | 97.2% (inactive) | 66.9 | 223% (inactive) | -9.79% (inactive) | 103% (inactive) | 5% (inactive) | 0.66% (inactive) | 36.9% (inactive) | -0.29% (inactive) | 105% (inactive) | 0.3 (inactive) | -19% (inactive) | 14.9% (inactive)
2 | C[N+](C)(C)CCCC(=O)c1ccc2c(c1)OCO2 | 94.4% (inactive) | 111% (inactive) | 96.7% (inactive) | 107% (inactive) | 97.7% (inactive) | 59.8 | 135% (inactive) | -22.3% (inactive) | 104% (inactive) | 0% (inactive) | -0.41% (inactive) | -2.19% (inactive) | 0.48% (inactive) | 101% (inactive) | -0.03 (inactive) | 8% (inactive) | -12% (inactive)
3 | CN1CCN(CCCN2c3ccccc3Sc3ccc(Cl)cc32)CC1 | 99.3% (inactive) | 102% (inactive) | 97% (inactive) | 113% (inactive) | 120% (inactive) | 61.4 | 179% (inactive) | 63.6% (active) | 70.1% (inactive) | 0% (inactive) | -15% (inactive) | 0.77% (inactive) | 1.39% (inactive) | 106% (inactive) | -0.17 (inactive) | 7% (inactive) | 3.88% (inactive)
4 | O=C(/C=C/c1ccc2c(c1)OCCCO2)c1ccc2ccccc2c1O | 97.3% (inactive) | 102% (inactive) | 99.6% (inactive) | 112% (inactive) | 109% (inactive) | 59.6 | 215% (inactive) | -76.9% (inactive) | 102% (inactive) | 8% (inactive) | -12.2% (inactive) | -2.45% (inactive) | 2.01% (inactive) | 98.5% (inactive) | 0.04 (inactive) | 6% (inactive) | -7.94% (inactive)
5 | COc1ccc2cc(C(=O)OC(C)C)sc(=O)c2c1OC | 106% (inactive) | 98.6% (inactive) | 95.1% (inactive) | 121% (inactive) | 106% (inactive) | 61.9 | 220% (inactive) | 3.99% (inactive) | 112% (inactive) | 0% (inactive) | -12.6% (inactive) | -1.55% (inactive) | -19.1% (inactive) | 85.1% (inactive) | 0 (inactive) | 4% (inactive) | 11.8% (inactive)
